The record followed here is ChEMBL document CHEMBL3988442, “University of Dundee, Small-Polar-MMV Screening Library” (2021).

Molecules are shown by their SMILES. Screen size: about 68,000 compounds; about 25 (0.04%) showed an effect of 50% or more. The entries come from a sample that favours strong results as a whole.

The assay deals with T1, Methionyl-tRNA synthetase, putative (Leishmania donovani (strain BPK282A1)) (UniProt E9BF75).
T1 sequence (whole entry): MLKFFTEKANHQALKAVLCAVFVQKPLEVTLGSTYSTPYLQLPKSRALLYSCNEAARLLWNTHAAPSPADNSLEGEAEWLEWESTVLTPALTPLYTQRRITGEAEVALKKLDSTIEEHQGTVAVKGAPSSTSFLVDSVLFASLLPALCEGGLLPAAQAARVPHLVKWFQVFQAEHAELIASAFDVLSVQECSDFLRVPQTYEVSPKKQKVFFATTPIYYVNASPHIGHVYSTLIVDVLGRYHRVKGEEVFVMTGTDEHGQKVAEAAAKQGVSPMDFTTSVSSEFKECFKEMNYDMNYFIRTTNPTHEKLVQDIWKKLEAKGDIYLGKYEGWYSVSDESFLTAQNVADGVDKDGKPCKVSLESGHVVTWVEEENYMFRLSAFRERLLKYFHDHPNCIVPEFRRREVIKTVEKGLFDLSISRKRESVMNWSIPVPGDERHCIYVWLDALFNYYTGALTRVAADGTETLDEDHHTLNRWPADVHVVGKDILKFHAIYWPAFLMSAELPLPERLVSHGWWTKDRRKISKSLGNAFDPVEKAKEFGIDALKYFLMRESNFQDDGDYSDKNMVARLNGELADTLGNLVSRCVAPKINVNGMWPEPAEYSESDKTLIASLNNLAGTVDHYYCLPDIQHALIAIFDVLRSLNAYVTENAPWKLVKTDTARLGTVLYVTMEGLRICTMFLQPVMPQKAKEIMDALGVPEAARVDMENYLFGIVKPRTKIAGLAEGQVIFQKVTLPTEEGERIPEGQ
Nature of the assay: Leishmania donovani Methionine tRNA synthetase (LdMetRS):v6. Primary screen assay. Format: functional. More on the design: conc 80 nM, time 150 minutes.
With `CCC1=N[C@@]2(CC[C@@H]3CN(C(=O)NC(C)C)C[C@@H]32)C(=O)N1C`, the inhibition turned out to be 12.4%. Then `COCCN1C(=O)CC[C@@H]2[C@H]1CCN2C(=O)C1CCOCC1`, with 7.27%; and `Cn1cc(C(=O)N[C@@H]2CN(Cc3cccs3)[C@@H]3CCCO[C@@H]32)cn1`, with 16.3%. Then `CCN1C[C@H]2[C@@H](C1)N(S(=O)(=O)c1ccccc1F)CC[C@H]2OC`, with 18.4%; and `CCn1cc(CN2C[C@H]3CC[C@@H]2CN(C(=O)C2CCC2)C3)cn1`, with 12.2%. Then `CCCN1C[C@H]2CC[C@@H]1CN(c1nnc(C(C)C)s1)C2`, with 9.31%. In the case of `Cc1ccccc1C(=O)NCc1ccc(N2CCNC(=O)C2)cc1`, the inhibition came out at 14.1%. Next, `Cc1nonc1CC(=O)N1C[C@@H]2CC[C@H](C1)N(Cc1ccccc1)C2=O`: 6.88%; `CCn1cnnc1CCNC(=O)CCNC(=O)c1ccccc1F`: 17.3%; `OCCCN(CCn1cncn1)c1ccccc1`: 8.36%. Next, `CCc1c(C(=O)N2C[C@H]3CC[C@@H]2CN(c2cnccn2)C3)csc1C`: 13.4%. Next, `CN(C)CCNC(=O)c1ccc2ccc(N(C)CC3CC3)n2c1`: 25.3%. Regarding `Cc1cccc(C(=O)N2C[C@@H]3[C@H](CC(=O)NC(C)C)[C@@H]3C2)n1`, the inhibition amounted to 6.67%. Then `O=C(c1ccsc1)N1C[C@H](N2CCOCC2)[C@@H]2OCCC[C@@H]21`, with 13.9%. On to `CC(C)c1nc(N2CCC(N3CCCCCC3)CC2)c2cnn(C)c2n1`, for which the inhibition is 56.4%. Then `O=C(c1cc(F)cc(Cl)c1)N1CCN(CCO)[C@@H]2CS(=O)(=O)C[C@@H]21`, with 3.31%.

Consider `COc1cc(CN2CCCC[C@]3(C)NC(=O)CC[C@H]23)ccc1F`, for which the inhibition turned out to be 14.2%.

For `O=C(C[C@@H]1COC[C@H]2CN(Cc3ccc(F)cc3)C[C@@H]12)N1CCCC1`, the inhibition stood at 13%. Next, `COCCNc1nc(-n2nc(C)cc2C)nc2sc3c(c12)CCCC3`: 9.06%. Turning to `O=C(c1ccco1)N1C(CN2CCOCC2)[C@]2(O)CC[C@H]1CC2` (some centres not stated), the inhibition turned out to be 15.1%. Then `N#Cc1cccc(C(=O)N2CC[C@H]3[C@H]2CCN3CC2CCOCC2)c1`, with 9.34%; and `Cc1ccoc1C(=O)N1CC[C@H]2C[C@H](c3nnc(C4CC4)o3)O[C@@H]2C1`, with 15.5%. For the molecule `O=C(NCc1ccco1)[C@H]1CC[C@@H]2[C@@H](CCN2c2ncccn2)O1`, the inhibition was determined as 3.27%. Then `COc1ccc(CN2CCO[C@H]3[C@H](OCCN4CCCC4)CC[C@@H]32)cc1`, with 6.3%; and `N#Cc1ccccc1CN1C[C@H]2CC[C@@H]1CN(C(=O)c1cccnc1)C2`, with 15.4%. Next, `O=C(N[C@@H]1CN(c2ncccn2)[C@@H]2CCCO[C@@H]21)c1cscn1`: 13.6%; `O=C(c1ccc[nH]1)N1C[C@H](OCc2cccnc2)[C@H]2COC[C@H]21`: 16.2%. With `Cc1ccc(CN2CCC[C@]3(C(=O)O)CN(c4ncccn4)C[C@@H]3C2)o1`, the inhibition stood at 14.6%. Then `O=C1[C@H]2CC[C@H](CN(C3CCOCC3)C2)N1Cc1cscn1`, with 8.93%; and `O=C(NCC1CCOCC1)[C@H]1C[C@@H]2CCN(Cc3ccccc3)C[C@H]2O1`, with 18.4%; and `CCS(=O)(=O)N1CC[C@H]2O[C@H](c3nc(C)no3)CC[C@H]21`, with 21%. Turning to `COc1cccc(-c2noc3c2CN(c2nc(C)ncc2C)CC3)c1`, the inhibition came out at 15%. Then `CCS(=O)(=O)N1C[C@H]2CCC[C@@]2(COc2ccccn2)C1`, with 12.9%. Turning to `CCCOc1cc(C)c2c(c1C)C[C@H]([C@H](C)C(=O)O)CC2`, the inhibition turned out to be 2.26%. Next, `COc1cc(N2CC[C@@H]3O[C@@H](C(=O)NCCN(C)C)C[C@@H]32)ncn1`: 4.66%. Regarding `CN1CCCC[C@@H]2[C@H]1[C@@H](c1ccccc1)CCN2C(=O)c1ccncc1`, the inhibition was found to be 12.5%. Then `Cc1nnc(NC(=O)NCc2ccc(N3CCNC(=O)C3)cc2)s1`, with 9.92%; and `CC(C)CN1Cc2nc(N3CCC(O)CC3)ncc2C1=O`, with 7.08%; and `Cc1ccc(CN2CCN(CC3CC3)[C@@H]3CS(=O)(=O)C[C@@H]32)cc1C`, with 15.6%. Then `CCS(=O)(=O)CCNC(=O)[C@@]12CNC[C@@H]1CN(C1CCCC1)C2`, with 6.92%; and `CCN1Cc2nc(OC)c(CNC(=O)C3CCS(=O)(=O)CC3)cc2C1=O`, with -0.86%; and `CNC(=O)[C@H]1C[C@@H]2CN(Cc3ccccc3)C[C@H]1O2`, with 15.9%. Then `CC1CCN(c2ccc(C(=O)N3CCCC3c3ccc[nH]3)cn2)CC1` (configuration not stated), with 78.5%.

With `Cc1nc([C@@H]2C[C@@H]3CCN(C(=O)Cc4ccsc4)C[C@H]3O2)no1`, the inhibition came to 8.15%. Then `Cc1ccc(C(=O)N2C[C@@H](N3CCN(C)CC3)[C@H]3OCCC[C@H]32)cn1`, with 14.1%. Then `CCc1[nH]c2c(CNc3cncc(C(=O)OC)n3)cc(C)cc2c1C`, with 123%.

Regarding `O=C(CCNC(=O)c1ccccc1F)NCCNc1cccnc1`, the inhibition amounted to 120%. Then `O=C1[C@H]2CN(S(=O)(=O)c3ccccc3)C[C@H]2CN1Cc1cccnc1`, with 4.19%.

Consider `N#Cc1ccccc1CN1C[C@@H]2CC[C@H](C1)N(CC1CCC1)C2=O`, for which the inhibition stood at 19.4%.

Take `Cc1nc([C@H]2C[C@@H]3CCN(C(=O)c4ccnnc4)C[C@H]3O2)sc1C`: the inhibition amounted to 17%. On to `Cn1cc(CN2C[C@@H](N3CCCC3=O)[C@H]3OCCC[C@H]32)cn1`, for which the inhibition was determined as 6.57%. `CC1CCN(c2ccc(C(=O)N3CCCC3c3nncn3C)cn2)CC1` (configuration not stated): the inhibition was determined as 4.75%.

As usually defined, the inhibition is the drop in the measured response relative to a control, in per cent.
